Results published in PubChem BioAssay.
For some assays here: Results with a measured potency or affinity are listed apart. Active and inactive are the calls of the source. Unless noted, the rule behind the calls is not given here.

Columns and labels:
[1] = antimalarial activity against Dd2 strain (AID 2302;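 active = growth inhibition above 50% at the single 2 µM test dose, taken to imply half-maximal potency below 2 µM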;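 note: 0% = DMSO untreated growth and 100% = chloroquine plus artemisinin killed control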); conditions: P. falciparum Dd2 in RBCs, LDH growth readout, 72 h; at 2 µM; active compounds read high
[2] = human hepatoma cell viability loss – ATP luminescence, cytotoxicity control for P. falciparum antimalarial project, primary screen (AID 2303;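 active = inhibition above 50%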;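 note: 0% = DMSO wells and 100% = digitonin-killed cells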); conditions: HepG2 viability, 24-48 h, at 10 µM, active compounds read high
[3] = target: L-lactate dehydrogenase (Plasmodium falciparum (isolate CDC / Honduras)) (UniProt Q27743); experiment: PfLDH activity inhibition – cell lysate, 3D7 strain, counter-screen for P. falciparum growth inhibition project (AID 2304);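 note: 0% = vehicle and 100% = reference inhibitor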; conditions: P. falciparum 3D7 crude extract, LDH APAD/NBT absorbance; at 2 µM; active compounds read high
[4] = inhibition of 3D7 malaria parasite growth – strain 3D7 (AID 2306);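 note: 0% = DMSO wells and 100% = chloroquine plus artemisinin control wells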; conditions: P. falciparum 3D7 erythrocytic growth, LDH absorbance, 72 h; at 2 µM; active compounds read high
[5] = target: Calcium-dependent protein kinase 1 (Plasmodium falciparum (isolate 3D7)) (UniProt P62344); experiment: PfCDPK1 kinase inhibitors, biochemical, TCAMS library (AID 1159585; cut-off not given, nearly all actives have IC50 up to about 0.98 µM;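 note: inhibitors leave more ATP so luminescence rises with inhibition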); conditions: recombinant PfCDPK1, Kinase-Glo ATP depletion luminescence
[6] = target: Plasmodium falciparum protein kinase 6 (PK6, PF3D7_1337100) (UniProt Q8IDW1); experiment: PfPK6 kinase inhibitors, biochemical, TCAMS library (AID 1159586); conditions: recombinant PfPK6, Kinase-Glo ATP depletion luminescence
[7] = target: Protein kinase 7 (PK7), Plasmodium falciparum 3D7 (PF3D7_0213400) (UniProt Q7YTF7); experiment: inhibition of Plasmodium PK7 catalytic activity – biochemical, TCAMS antimalarial set, Kinase-Glo luminescence (AID 1159587); conditions: recombinant PfPK7, Kinase-Glo ATP depletion luminescence
[8] = target: Calcium-dependent protein kinase 4 (Plasmodium falciparum (isolate 3D7)) (UniProt Q8IBS5); experiment: PfCDPK4 kinase inhibitors, biochemical, TCAMS library (AID 1159588; cut-off not given, nearly all actives have IC50 up to about 0.91 µM); conditions: recombinant PfCDPK4, Kinase-Glo ATP depletion luminescence
Calcium-dependent protein kinase 4 (Plasmodium falciparum (isolate 3D7)), sequence (Q8IBS5 whole entry, looked up): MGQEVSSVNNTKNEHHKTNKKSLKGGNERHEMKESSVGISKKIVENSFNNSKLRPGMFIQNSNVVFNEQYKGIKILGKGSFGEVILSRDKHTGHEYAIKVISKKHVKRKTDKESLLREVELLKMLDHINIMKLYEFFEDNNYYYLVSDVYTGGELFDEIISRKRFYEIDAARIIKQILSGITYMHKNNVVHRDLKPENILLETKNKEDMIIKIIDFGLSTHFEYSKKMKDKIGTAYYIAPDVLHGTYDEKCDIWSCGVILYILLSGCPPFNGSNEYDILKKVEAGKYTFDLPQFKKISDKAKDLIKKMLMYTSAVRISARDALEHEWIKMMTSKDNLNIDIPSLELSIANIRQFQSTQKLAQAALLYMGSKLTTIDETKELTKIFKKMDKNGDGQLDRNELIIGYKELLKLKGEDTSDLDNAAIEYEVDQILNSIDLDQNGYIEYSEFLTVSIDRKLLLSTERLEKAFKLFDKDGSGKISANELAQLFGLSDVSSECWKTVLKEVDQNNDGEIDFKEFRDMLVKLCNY

Calcium-dependent protein kinase 1 (Plasmodium falciparum (isolate 3D7)), sequence (P62344 whole entry, looked up): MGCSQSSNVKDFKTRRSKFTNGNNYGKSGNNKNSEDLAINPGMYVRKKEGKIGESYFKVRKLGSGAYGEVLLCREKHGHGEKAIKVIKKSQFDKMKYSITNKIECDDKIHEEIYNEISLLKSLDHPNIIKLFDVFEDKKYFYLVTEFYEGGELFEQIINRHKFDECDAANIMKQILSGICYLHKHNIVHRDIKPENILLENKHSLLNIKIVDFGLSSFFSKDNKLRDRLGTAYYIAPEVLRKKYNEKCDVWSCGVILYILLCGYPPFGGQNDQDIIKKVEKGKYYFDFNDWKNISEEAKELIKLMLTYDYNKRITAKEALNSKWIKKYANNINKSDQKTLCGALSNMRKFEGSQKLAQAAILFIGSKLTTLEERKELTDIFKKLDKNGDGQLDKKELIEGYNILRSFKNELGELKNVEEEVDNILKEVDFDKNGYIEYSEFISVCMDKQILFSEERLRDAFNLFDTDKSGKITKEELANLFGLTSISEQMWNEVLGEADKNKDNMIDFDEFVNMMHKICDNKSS
Protein kinase 7 (PK7), Plasmodium falciparum 3D7 (PF3D7_0213400), sequence (Q7YTF7 1-343): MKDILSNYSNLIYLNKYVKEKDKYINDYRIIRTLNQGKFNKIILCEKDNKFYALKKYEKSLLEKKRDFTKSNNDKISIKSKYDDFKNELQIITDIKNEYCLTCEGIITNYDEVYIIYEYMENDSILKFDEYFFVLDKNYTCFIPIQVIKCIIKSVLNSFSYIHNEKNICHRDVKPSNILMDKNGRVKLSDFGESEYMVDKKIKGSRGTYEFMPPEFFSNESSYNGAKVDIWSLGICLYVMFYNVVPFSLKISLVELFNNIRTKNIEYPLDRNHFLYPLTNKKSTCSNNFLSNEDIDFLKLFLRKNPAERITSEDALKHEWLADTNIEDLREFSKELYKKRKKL
L-lactate dehydrogenase (Plasmodium falciparum (isolate CDC / Honduras)), sequence (Q27743 whole entry, looked up): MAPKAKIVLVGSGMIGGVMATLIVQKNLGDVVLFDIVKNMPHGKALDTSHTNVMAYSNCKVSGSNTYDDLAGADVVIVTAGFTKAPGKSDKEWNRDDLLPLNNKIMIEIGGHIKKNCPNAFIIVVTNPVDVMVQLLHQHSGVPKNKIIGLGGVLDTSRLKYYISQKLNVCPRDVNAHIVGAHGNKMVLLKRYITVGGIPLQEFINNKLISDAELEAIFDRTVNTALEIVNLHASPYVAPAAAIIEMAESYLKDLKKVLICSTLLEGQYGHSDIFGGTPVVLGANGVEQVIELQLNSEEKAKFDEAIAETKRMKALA
Plasmodium falciparum protein kinase 6 (PK6, PF3D7_1337100), sequence (Q8IDW1 1-305): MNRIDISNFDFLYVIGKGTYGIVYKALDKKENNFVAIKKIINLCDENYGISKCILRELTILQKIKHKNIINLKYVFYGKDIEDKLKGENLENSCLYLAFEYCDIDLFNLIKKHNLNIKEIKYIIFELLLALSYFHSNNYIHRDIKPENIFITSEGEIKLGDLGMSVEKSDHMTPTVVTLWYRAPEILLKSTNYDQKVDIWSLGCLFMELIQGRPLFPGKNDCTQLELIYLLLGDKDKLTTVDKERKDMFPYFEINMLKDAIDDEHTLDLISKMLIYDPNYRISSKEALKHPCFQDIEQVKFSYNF

Nc1nc(Nc2cccc(Cl)c2)ncc1C(=O)NCc1ccncc1
active: growth inhibition [4] 98%
inactive: growth inhibition [1] 29% | inhibition [2] 3% | inhibition [3] -5% | outcome [5] | outcome [6] | outcome [7] | outcome [8]

COc1cc2c(cc1OC)CC(NCc1ccc(-c3ccc4nc[nH]c4c3)cc1)C2
active: growth inhibition [1] 92% | growth inhibition [4] 97%
inactive: inhibition [2] 40% | inhibition [3] 0% | outcome [5] | outcome [6] | outcome [7] | outcome [8]

CCCC(C)Nc1nc(C)cc(N[C@@H](CC(C)C)C(=O)Nc2ccc(OC)cc2)n1 (stereo not given in full)
inactive: inhibition [2] 18% | inhibition [3] -1% | outcome [5] | outcome [6] | outcome [7] | outcome [8]
active: growth inhibition [1] 68% | growth inhibition [4] 98%

COc1cc2c(cc1OC)C(c1ccc(Br)cc1)CN(C)CC2 (stereo not given)
active: growth inhibition [4] 86%
inactive: growth inhibition [1] -3% | inhibition [2] 8% | inhibition [3] -3% | outcome [5] | outcome [6] | outcome [7] | outcome [8]

CC(C)Cn1c(Sc2ccc(C#N)c([N+](=O)[O-])c2)nnc1-c1ccccc1
active: growth inhibition [4] 83%
inactive: growth inhibition [1] 12% | inhibition [2] 17% | inhibition [3] 2% | outcome [5] | outcome [6] | outcome [7] | outcome [8]

Cn1cc(Br)c(-c2cccc(Nc3ccnc4cc(-c5nccs5)ccc34)c2)n1
active: growth inhibition [4] 91%
inactive: growth inhibition [1] 32% | inhibition [2] 37% | inhibition [3] -1% | outcome [5] | outcome [6] | outcome [7] | outcome [8]

CCOc1cc(C2C(C(=O)OC(C)C)=C(C)NC3=C2C(=O)CC(c2ccc(Cl)cc2)C3)ccc1OC(C)=O (stereo not given)
active: growth inhibition [4] 90%
inactive: growth inhibition [1] 20% | inhibition [2] 16% | inhibition [3] -3% | outcome [5] | outcome [6] | outcome [7] | outcome [8]

Cc1cc(NN=Cc2cccc(F)c2)c2ccc(F)cc2n1
active: growth inhibition [1] 99% | growth inhibition [4] 101%
inactive: inhibition [2] 2% | inhibition [3] -2% | outcome [5] | outcome [6] | outcome [7] | outcome [8]

O=C(Nc1ccc(OC2CCN(Cc3ccsc3)C2)c(Cl)c1)c1ccco1 (stereo not given)
active: growth inhibition [1] 96% | growth inhibition [4] 93%
inactive: inhibition [2] -6% | inhibition [3] -5% | outcome [5] | outcome [6] | outcome [7] | outcome [8]

COc1cccc2cc(C(=O)N[C@@H](CC(C)C)C(=O)N[C@H](/C=N/N(C)C(=O)OC(C)(C)C)Cc3ccccc3)oc12
active: growth inhibition [1] 89% | growth inhibition [4] 99%
inactive: inhibition [2] 5% | inhibition [3] -3% | outcome [5] | outcome [6] | outcome [7] | outcome [8]

CCCCCCOc1ccc(C(=O)NCCCC2CCCN(CCCCCNC(=O)C=Cc3ccc(Cl)c(Cl)c3)C2)cc1 (stereo not given)
inactive: growth inhibition [1] 12% | inhibition [2] 20% | inhibition [3] 2% | outcome [5] | outcome [6] | outcome [7] | outcome [8]
active: growth inhibition [4] 96%

Cc1ccc(-c2cnc(N)c3cc(-c4ccnc(N)n4)ccc23)cc1
active: growth inhibition [1] 94% | growth inhibition [4] 99%
inactive: inhibition [2] 41% | inhibition [3] -5% | outcome [5] | outcome [6] | outcome [7] | outcome [8]

O=[N+]([O-])c1cc(/C=N/Nc2nc3ccccc3[nH]2)ccc1O
active: growth inhibition [4] 98%
inactive: growth inhibition [1] 14% | inhibition [2] -7% | inhibition [3] -5% | outcome [5] | outcome [6] | outcome [7] | outcome [8]

COc1ccc(S(=O)(=O)N2CCCC(C)C2)cc1N1CCN(C(=O)c2ccc([N+](=O)[O-])o2)CC1 (stereo not given)
active: growth inhibition [4] 94%
inactive: growth inhibition [1] 4% | inhibition [2] -3% | inhibition [3] -2% | outcome [5] | outcome [6] | outcome [7] | outcome [8]

O=C(N[C@H]1CCN(Cc2ccc(OC3CCN(Cc4ccccc4)CC3)cc2)C1)c1ccc(Cl)c(Cl)c1
active: growth inhibition [4] 90%
inactive: growth inhibition [1] 6% | inhibition [2] 37% | inhibition [3] 1% | outcome [5] | outcome [6] | outcome [7] | outcome [8]

COc1ccc(OC(C)CNC(=O)c2cc([N+](=O)[O-])ccc2-c2ccc(OC)cc2)cc1 (stereo not given)
active: growth inhibition [4] 92%
inactive: growth inhibition [1] 44% | inhibition [2] 18% | inhibition [3] 3% | outcome [5] | outcome [6] | outcome [7] | outcome [8]

O=C(/C=C/c1ccc(Cl)c(Cl)c1)NCCCCCN1CCC(NC(=O)Nc2ccc(Cl)cc2Cl)CC1
active: inhibition [2] 96% | growth inhibition [4] 91%
inactive: growth inhibition [1] 33% | inhibition [3] -2% | outcome [5] | outcome [6] | outcome [7] | outcome [8]

CC1(C)N=C(N)N=C(N)N1OCCCc1c(Cl)cccc1Cl
active: growth inhibition [1] 97% | inhibition [2] 71% | growth inhibition [4] 95%
inactive: inhibition [3] 3% | outcome [5] | outcome [6] | outcome [7] | outcome [8]

COc1cc(OC)nc(-c2cccc(NC(=O)c3ccc4c(=O)n(CCN5CCCCC5)cnc4c3)c2)n1
inactive: inhibition [2] 11% | inhibition [3] -1% | outcome [5] | outcome [6] | outcome [7] | outcome [8]
active: growth inhibition [1] 86% | growth inhibition [4] 100%

O=C(N[C@@H](Cc1ccccc1)C(=O)NCCN1CCCC1)c1ccc(O)c(-c2ccc(Cl)c(Cl)c2)c1
inactive: growth inhibition [1] 46% | inhibition [2] 8% | inhibition [3] -2% | outcome [5] | outcome [6] | outcome [7] | outcome [8]
active: growth inhibition [4] 95%

CN1CCC(NCc2cccc(-c3ccc(S(=O)(=O)NCCN4CCCC4)c(F)c3)c2)CC1
inactive: growth inhibition [1] -4% | inhibition [2] 14% | inhibition [3] 2% | outcome [5] | outcome [6] | outcome [7] | outcome [8]
active: growth inhibition [4] 91%

CC(=O)Nc1ncc(C(=O)Nc2cccc(-c3ccc(-c4nc5ccc(C(F)(F)F)cc5[nH]4)cc3)c2)s1
inactive: inhibition [3] -4% | outcome [5] | outcome [6] | outcome [7] | outcome [8]
active: growth inhibition [1] 94% | inhibition [2] 83% | growth inhibition [4] 101%

Nc1c2c(nc3ccc(C(=O)Nc4ccccc4)cc13)CCCC2
inactive: inhibition [2] 20% | inhibition [3] -3% | outcome [5] | outcome [6] | outcome [7] | outcome [8]
active: growth inhibition [1] 78% | growth inhibition [4] 100%

O=C(Nc1ccccc1Br)N[C@@H]1CCN(c2ccnc3ccccc23)C1
inactive: inhibition [2] 25% | inhibition [3] 2% | outcome [5] | outcome [6] | outcome [7] | outcome [8]
active: growth inhibition [1] 90% | growth inhibition [4] 91%

CC(C)(C)c1ccc(S(=O)(=O)Nc2cc(Cl)ccc2Cn2ccc(N3CCNCC3)nc2=O)cc1
inactive: inhibition [2] -9% | inhibition [3] 2% | outcome [5] | outcome [6] | outcome [7] | outcome [8]
active: growth inhibition [1] 74% | growth inhibition [4] 95%

COc1ccc(O)c(Cc2cnc3nc(N)nc(N)c3c2C)c1
active: growth inhibition [1] 74% | inhibition [2] 56% | growth inhibition [4] 94%
inactive: inhibition [3] 5% | outcome [5] | outcome [6] | outcome [7] | outcome [8]

COc1ccccc1N1CCN(CCCCNC(=O)c2ccc(NC(=O)c3cc4ccccc4o3)cc2)CC1
inactive: growth inhibition [1] 2% | inhibition [2] 9% | inhibition [3] -1% | outcome [5] | outcome [6] | outcome [7] | outcome [8]
active: growth inhibition [4] 84%

O=C(Nc1ccc2c(c1)CCC2)c1cccc(N2CCN(c3ccncc3)CC2)c1
active: growth inhibition [4] 92%
inactive: growth inhibition [1] 22% | inhibition [2] 35% | inhibition [3] -2% | outcome [5] | outcome [6] | outcome [7] | outcome [8]

CCCCCCN(CCCCCC)CC(O)c1c(OC)ccc2ccccc12 (stereo not given)
inactive: inhibition [2] 18% | inhibition [3] -1% | outcome [5] | outcome [6] | outcome [7] | outcome [8]
active: growth inhibition [1] 100% | growth inhibition [4] 101%

c1ccc(CCNCc2cccc(-c3ccc(CNc4ccc5ncccc5c4)cc3)c2)cc1
active: growth inhibition [4] 93%
inactive: growth inhibition [1] 27% | inhibition [2] 43% | inhibition [3] -2% | outcome [5] | outcome [6] | outcome [7] | outcome [8]

COc1cc(C=CC(=O)N2CCC3(CC2)CC(=O)c2ccccc2O3)cc(OC)c1OC
active: growth inhibition [1] 66% | growth inhibition [4] 88%
inactive: inhibition [2] 7% | inhibition [3] -1% | outcome [5] | outcome [6] | outcome [7] | outcome [8]

CC1(C)N=C(N)N=C(N)N1c1ccc(Br)cc1
inactive: growth inhibition [1] 4% | inhibition [3] 0% | outcome [5] | outcome [6] | outcome [7] | outcome [8]
active: inhibition [2] 52% | growth inhibition [4] 94%

CCOc1cc(C(=O)NCCN(C(C)C)C(C)C)ccc1-c1nc2ccc(Cl)cc2[nH]1
inactive: inhibition [2] 4% | inhibition [3] 2% | outcome [5] | outcome [6] | outcome [7] | outcome [8]
active: growth inhibition [1] 90% | growth inhibition [4] 101%

CCc1nc(N)nc(N)c1-c1ccc(C(C)C)cc1
active: growth inhibition [4] 92%
inactive: growth inhibition [1] -4% | inhibition [2] 3% | inhibition [3] 1% | outcome [5] | outcome [6] | outcome [7] | outcome [8]

CCOCCCNc1nc2cc(OC)c(OC)cc2c2nc(-c3ccccc3)nn12
active: growth inhibition [1] 98% | growth inhibition [4] 96%
inactive: inhibition [2] 10% | inhibition [3] -3% | outcome [5] | outcome [6] | outcome [7] | outcome [8]

COc1ccc2nccc([C@@H](O)CN3[C@@H]4CC[C@H]3CC(NCc3ccc5c(n3)NC(=O)CS5)C4)c2n1 (stereo not given in full)
inactive: growth inhibition [1] 11% | inhibition [2] -1% | inhibition [3] 4% | outcome [5] | outcome [6] | outcome [7] | outcome [8]
active: growth inhibition [4] 99%

CC(Cc1ccc(CN2CCN(Cc3ccccc3)CC2)cc1)NCC(O)c1cccc(C(F)(F)F)c1 (stereo not given)
active: growth inhibition [1] 98% | inhibition [2] 51% | growth inhibition [4] 97%
inactive: inhibition [3] -7% | outcome [5] | outcome [6] | outcome [7] | outcome [8]

Cc1nc(-c2ccc(-c3ccc(C(=O)Nc4ccc(C(C)C)c(OCCN(C)C)c4)cc3)c(C)c2)no1
active: growth inhibition [4] 99%
inactive: growth inhibition [1] 45% | inhibition [2] 49% | inhibition [3] -2% | outcome [5] | outcome [6] | outcome [7] | outcome [8]

O=C(/C=C/c1ccc(Cl)cc1)NCCCCCN1CCN(C(=O)Nc2ccc(Cl)c(C(F)(F)F)c2)CC1
active: growth inhibition [4] 94%
inactive: growth inhibition [1] 5% | inhibition [2] 18% | inhibition [3] 8% | outcome [5] | outcome [6] | outcome [7] | outcome [8]

COCCNCc1cccc(-c2ccc3c(Nc4ccc(F)cc4Cl)ccnc3c2)c1
inactive: inhibition [2] 8% | inhibition [3] 3% | outcome [5] | outcome [6] | outcome [7] | outcome [8]
active: growth inhibition [1] 100% | growth inhibition [4] 103%
